Results on 40 compounds are retold here after PubChem BioAssay (EPA / NIEHS).

Each structure is given as a SMILES string. The source made the active and inactive calls. Rule for the calls: active = hit-call score of the fitted dose curve at least 0.9, where 1 is the maximum; inactive = score below 0.9.

This assay is described as follows: ATG_GATA_CIS: Attagene CIS-FACTORIAL HepG2 Assay for human GATA Binding Protein (AID 2282944). The note with it: HepG2 GATA cis-element reporter, Attagene multiplex mRNA; actives raise or lower the signal. How it is done: ATG_CIS is a cell-based, multiplexed-readout assay that uses HepG2, a human liver cell line, with measurements taken at 24 hours after chemical dosing in a 24-well plate.ATG_GATA_CIS is one of 52 assay component(s) measured or calculated from the ATG_CIS assay. It is designed to make measurements of mRNA induction, a form of inducible reporter, as detected with fluorescence intensity signals by Reverse transcription polymerase chain reaction (RT-PCR) and Capillary electrophoresis technology.Data from the assay component ATG_GATA_CIS was analyzed into 1 assay endpoint. This assay endpoint, ATG_GATA_CIS, was analyzed with bidirectional fitting relative to DMSO as the negative control and baseline of activity. Using a type of inducible reporter, measures of mRNA for gain or loss-of-signal activity can be used to understand the reporter gene at the transcription factor-level as they relate to the gene GATA1. Furthermore, this assay endpoint can be referred to as a primary readout, because this assay has produced multiple assay endpoints where this one serves a reporter gene function. To generalize the intended target to other relatable targets, this assay endpoint is annotated to the dna binding intended target family, where the subfamily is GATA proteins.
Human liver HepG2 cells are transiently transfected with multiple reporter transcription units (MRTUs) in 6-well plates using FuGene 6 reagent (Roche; 3 ml FuGene/1 mg DNA). The MRTU constructs are regulated by a cis-regulating element (promoter). […] A major difference between the CIS and TRANS system is that in CIS activities of endogenous TFs are measured, whereas the TRANS assay evaluates changes in activities of exogenous, chimeric NR-Gal4 proteins. […] At the end of 24 hour incubation, total RNA was isolated using TriZol reagent (Invitrogen). The isolated RNA is then reverse-transcribed using oligo(dT) primer and Mo-MLV reverse transcriptase (Invitrogen) with DNAse I (Ambion) treatment for 30 min. The one-tenth of the produced cDNA was amplified by PCR using Taq DNA polymerase (Invitrogen) and two reporter sequence-specific primers. The PCR products were fluorescently labeled by primer extension with 6-arboxyfluorescein (6-FAM) 5'-labeled reporter sequence-specific primer (2 min at 95 C, 20 s at 68 C and 10 min at 72 C) and these products were digested with 5U of HpaI (New England Biolabs) for 2h at 37 C. The fragments were purified using Qiaquick PCR columns (Qiagen), analyzed on an ABI 3130xL genetic analyzer (Applied Biosystems) with peak positions identified by using a set of X-rhodamine (ROX)-labeled MapMarker1000 molecular weight standards (BioVentures). The raw capillary electrophoresis data was processed using Attagraph software (Attagene).
Take `CCCCCCCCCCOC(=O)c1ccccc1C(=O)OCCCCCCCC`: the outcome was inactive. The same measure, in the same setting: the same measure for `O=S(=O)(O)CCCN1CCOCC1`: “inactive”; for `CC1=CC(O)CC(C)(C)C1` (stereo not given): “inactive”. As to `Nc1cc([N+](=O)[O-])ccc1C(=O)O`, the call was inactive.

`C=CCOC(=O)/C=C\C(=O)OCC=C`: the result was inactive. Same read-out and setting: the same measure for `ClCCOCCOCCCl`: “inactive”; for `CC(C)(O)CCc1ccccc1`: “inactive”; for `CCCCCCCC(=O)N(C)C`: “inactive”.

Consider `NC(=O)c1c(Cl)cccc1Cl`, for which the result was inactive.

As to `CC(=O)c1cccnc1`, the outcome was inactive. Same read-out and setting: the same measure for `CCCCCCCCCCCCCCCCCC(=O)OCCCCCCCCCCCCCC(C)C`: “inactive”; for `COc1ccccc1O`: “inactive”; for `CC/C=C\CCOC(C)OCC` (stereo not given): “inactive”. Same read-out and setting: the same measure for `O=C(O)c1ccco1`: “inactive”. The same measure, in the same setting: the same measure for `O=C(O)c1ccccc1O`: “inactive”; for `Cc1ccccc1S`: “inactive”; for `CCCCCCCOC(C)=O`: “inactive”.

Consider `O=C(C=Cc1ccccc1)OCCCc1ccccc1`, for which the compound was called inactive. The same measure, in the same setting: the same measure for `CC12CCC(C1)C(C)(C)C2O` (stereo not given): “inactive”; for `CC(C)OB(OC(C)C)OC(C)C`: “inactive”; for `CCCCCCCCOC(C)=O`: “inactive”. Turning to `CC(C)N(c1ccccc1)C(C)C`, the compound was called inactive. As to `CC/C=C\CCCCO`, the compound was classed as inactive. The same measure, in the same setting: the result for `COc1ccccc1NC(=O)CC(C)=O` reads “inactive”. Consider `CCC(C)(C)c1cc(O)c(C(C)(C)CC)cc1O`, for which the half-maximal activity concentration (AC50) is 27.2 µM (active). Regarding `CCC(=O)OCC=Cc1ccccc1`, the outcome was inactive.

Consider `CCOC(=O)CC(C)C`, for which the compound was called inactive.

For the compound `O=c1cc(-c2ccc(O)cc2)oc2cc(O)cc(O)c12`, the call was inactive.

With `CC(C)COC(=O)c1ccccc1`, the call was inactive. Same read-out and setting: the result for `CCCCOCCOCCOCCO` reads “inactive”.

Take `CCOC(=O)CC1(C)OCC(C)O1` (stereo not given): the call was inactive. The same measure, in the same setting: the same measure for `CC(=O)CC(=O)N(C)C`: “inactive”. Same read-out and setting: the same measure for `CC(=O)CC(C)(C)C1CCCCC1`: “inactive”; for `CC1(C)CC(=O)CC(C)(C)N1`: “inactive”; for `O=C(O)CS`: “inactive”. Same read-out and setting: the result for `CCn1cc(C(=O)O)c(=O)c2ccc(C)nc21` reads “inactive”; that for `Cc1ccncc1`, “inactive”. For `CCCCOC(=O)C(C)OC(=O)CCC` (stereo not given), the compound was called inactive.

In the case of `C[N+](C)(C)CCO`, the call was inactive. Same read-out and setting: the same measure for `CC1(C)CC(N)CC(C)(CN)C1` (stereo not given): “inactive”.
